Sampled rows, rich in hits. Any-hit rate of the full collection: about 17%.
TGFb SMAD3 inh – blocks TGF-b signaling. HepG2 CAGA-GFP TGF-b/SMAD3 reporter, GFP fluorescence, 18 h; TGF-beta stimulated, 500 pg/mL final. Potency, µM (highest dose often 46.1 µM), without a hit: top-dose activity, negative = inhibition, hits mostly inhibitors. 410,000 compounds, 1.2% hits; also: % is scaled to controls: 0 for no effect and ±100 for the full control effect; nearly all actives have a fitted effect of over 65% in size
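GFP signal (ex488/em500-530) from TGF-beta-stimulated HEPG2 CAGA-GFP cells, 500 pg/mL final, 18 h at 37 degrees C in DMEM plus 1% FBS, normalized to unstimulated and DMSO-stimulated controls.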
HepG2 tox – HepG2 cytotoxicity, counter-screen for TGF-b inhibitors; HepG2 CAGA-GFP viability, ATP luminescence, 18 h; Potency, µM (top dose mostly 46.1 µM), for the others: top-dose activity change, negative = cytotoxicity, most hits filed as cytotoxic; 410,000 compounds, 0.76% hits
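HepG2 CAGA-GFP cells (1000/well, DMEM with 1% FBS) received compound, then TGF-beta at 500 pg/mL final, and were incubated 18 hours at 37 degrees C. Viability was read by CellTiter-Glo luminescence. Media-only wells were set as complete cell-killing and DMSO as no toxicity.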
HT1080NT lethal – kills 2HG-producing HT-1080-NT fibrosarcoma cells | HT-1080-NT fibrosarcoma viability, CellTiter-Glo ATP luminescence, 48 h | Potency, µM (series often up to 46.1 µM), for the others: top-dose activity, negative = less viability, hits mostly cytotoxic | 360,000 compounds, 1.6% hits;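 also: NT is the 2HG producing partner of a matched IDH1 knockdown line; 0% = DMSO-treated cells and -100% = media-only wells without cells; nearly all actives have a fitted effect of over 55% in size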
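Compounds were tested in concentration-response format on HT-1080-NT cells for 48 hours at 37 degrees C. Cell viability came from CellTiter-Glo luminescence; curves were classified by r2, response magnitude and activity.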
HT1080 IDH1KD tx – HT-1080 IDH1 knockdown cell toxicity (counter line). Potency, µM (doses to about 46.1 µM), for inactives: at the top dose activity, negative = toxicity, actives largely listed as cytotoxic. 360,000 compounds, 2% hits. AID 686971. HT-1080 IDH1 knockdown viability, ATP luminescence, 48 h;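 also: 0% = DMSO wells and -100% = cell-free medium wells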
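Cytotoxicity counter-line: IDH1KD HT-1080, 48 h, CellTiter-Glo. Curves classed by r2, magnitude and activity.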
TDP1 cell CPT – DT40-hTDP1 cell growth loss with CPT; AID 686979; 420,000 compounds, 12% hits; Potency, µM (highest dose often 46.2 µM), for inactives: top-dose activity change, negative = growth inhibition, actives largely listed as inhibitors; chicken DT40 Tdp1-/-;hTDP1 cells + 20 nM CPT, ATP luminescence, 48 h; also: % is scaled to controls: 0 for no effect and ±100 for the full control effect; nearly all actives have a fitted effect of over 55% in size
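Cell growth measured by CellTiter-Glo luminescence after a minimum 48 h, 37 C compound exposure with 20 nM CPT in Tdp1-knockout DT40 cells stably expressing hTDP1, seeded 400/well; qHTS titration format.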
DT40 TDP1 no CPT – qHTS for Inhibitors of human tyrosyl-DNA phosphodiesterase 1 (TDP1): qHTS in cells in absence of CPT. DT40 Tdp1-/- hTDP1 cells, no CPT, ATP luminescence, 48 h. Potency, µM (doses to about 46.2 µM), without a hit: at the highest dose activity change, negative = growth inhibition, most hits filed as inhibitors. 420,000 compounds, 15% hits; also: % is scaled to controls: 0 for no effect and ±100 for the full control effect; nearly all actives have a fitted effect of over 55% in size
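Chicken DT40 Tdp1-/- cells complemented with human TDP1, screened without camptothecin (DMSO vehicle only), 400 cells/well. Compounds pin-transferred, cells incubated at 37 °C for at least 48 hr. Growth read as ATP-dependent luminescence (CellTiter-Glo, 30 min at RT).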
The depositor's hits bear a star; ? = inconclusive; . = no result given; [ ] = remark or other dose. Calls follow the shape of the dose curve; as a rule, active = well fitted curve in the direction sought with a large enough effect; inconclusive = small, poorly fitted or top-dose-only effect, or another doubt; inactive = no such curve, though single readings can be large; an effect the other way counts as inactive or inconclusive. Potency is read from the fitted curve at half-maximal effect.

SMILES	TGFb SMAD3 inh	HepG2 tox	HT1080NT lethal	HT1080 IDH1KD tx	TDP1 cell CPT	DT40 TDP1 no CPT
Cc1cc(N2CCCC2)ccc1/C=C1\NC(=S)N(C)C1=O	10%	-4%	-3%	-13%	4.6µM*	3.3µM*
COc1ccc(Cn2c(CO)cnc2SCc2ccc(F)cc2)cc1	-8%	-9%	.	.	?	18µM*
N#CCCn1c(=O)c(-c2ccc(Cl)cc2)nc2cnc(Nc3ccccc3)nc21	.	.	.	.	?	-5%
Cc1nc2cc(NC(=O)c3ccco3)ccc2n1C	3%	5%	7%	12%	0%	-2%
Nc1nc(NC2CC2)c2ncn([C@@H]3C=C[C@@H](CO)C3)c2n1	.	.	.	.	12µM*	15µM*
CCCN(CCC)S(=O)(=O)c1ccc(NC(=O)Cc2cccs2)cc1	-28%	-1%	-22%	-23%	-24%	-32%
CN(C(=S)NC(=O)C1CC1)c1ccc(O)cc1	?	2%	2%	2%	?	?
COC(=O)C1CCN(Cc2cn(Cc3ccccc3)nc2-c2cc3ccccc3o2)CC1	-3%	-30%	-10%	-8%	?	26µM*
CS(=O)(=O)N(CC(=O)Nc1ccccc1C(=O)NCc1ccco1)c1ccc2c(c1)OCCO2	?	2%	9%[9.24 µM]	?	18µM*	?
CC(=O)Nc1nnc(-c2c(-c3c(Cl)cccc3Cl)noc2C)o1	-3%	-37%	2%	0%	19%	-9%
COc1cc(/C=N/NC(=Nc2ccc(C)cc2)c2nc3ccccc3s2)ccc1O	?	-1%	?	?	14µM*	16µM*
COC(=O)c1c(NC(=O)C(=O)N2CCOCC2)sc2c1CCCC2	-9%	-12%	-6%	-3%	-18%	3%
Cc1noc2ncnc(NCCc3ccccc3)c12	?	-1%	.	.	7.3µM*	6.5µM*
C[C@@]12C(=O)Nc3ccc(Br)cc3C(=O)N1[C@H]1c3cc(Cl)ccc3OC[C@@H]1[C@@H]2c1ccccc1	-14%	-23%	-16%	-11%	?	18µM*
O=C(O)c1cccc(N/N=C/c2sc(N3CCOCC3)nc2-c2ccccc2)c1	3%	2%	-8%	-11%	0%	9%
COC(=O)c1cc(Cl)c(NC(=O)c2ccc(C(C)(C)C)cc2)cc1OC	-21%	-2%	?	11µM*	26µM*	18µM*
COC(CNC(=O)C1CCCN(S(=O)(=O)c2ccc3c(c2)oc(=O)n3C)C1)OC (configuration not stated)	10%	8%	1%	18%	10%	12%
CCN1C(=O)[C@@H]2[C@@H](c3ccc(-c4ccc(F)cc4)cc3)N3CCC[C@@]3(C(=O)OC)[C@@H]2C1=O	-18%	-20%	-2%	-1%	?	?
CC(=O)N1CCN(C(=O)CN2C(=O)NC(C)(c3ccc4ccccc4c3)C2=O)CC1 (configuration not stated)	3%	-17%	0%	-5%	-17%	?
O=C(C=Cc1ccccc1)c1cc(Br)ccc1O	-5%	-3%	-1%	0%	?	?
CCn1c2ccccc2c2cc(CN3CCN(Cc4ccccc4C)CC3)ccc21	?	-38%	.	.	16µM*	?
Cc1ccc(NC(=O)Cn2ncc3c4ccccc4n(Cc4ccccc4)c3c2=O)cc1Cl	10%	5%	.	.	?	?
CN(C)c1ccc(CNC(=O)Cc2ccc(NC(=O)N3CCCCc4ccccc43)cc2)cc1	-23%	-27%	.	.	?	21µM*
COc1ccc(NC(=S)N(Cc2cccnc2)Cc2cc3cc(OC)c(OC)cc3[nH]c2=O)cc1	21%	10%	-4%	5%	?	?
O=S1(=O)N[C@@H](Cc2ccccc2)COc2cc(N3CCC[C@@H]3CO)ccc21	.	.	-8%	?	?	16µM*
SMILES	TGFb SMAD3 inh	HepG2 tox	HT1080NT lethal	HT1080 IDH1KD tx	TDP1 cell CPT	DT40 TDP1 no CPT
N#CCCN(C(=S)NC(=O)c1cccs1)c1ccccc1F	-14%	-2%	7%	6%	?	-28%
COCCNC(=O)C1CCCN(C(=O)C2(c3ccc(Cl)cc3)CCCC2)CC1 (configuration not stated)	2%	2%	4%	-1%	-23%	?
CCC(=O)NC(=S)Nc1ccc(-c2nc3ccc(C)cc3s2)cc1	0%	-6%	28%	13%	21µM*	?
CCNC(=O)c1ccc2nc(-c3ccccc3)c(-c3ccccc3)nc2c1	-7%	-4%	.	.	11µM*	11µM*
O=C(NC(=S)NNC(=O)c1ccco1)c1ccc(F)cc1	-26%	-1%	-28%	?	?	16µM*
COc1ccc(/C=C/C(=O)NC(C)(C)C)cc1S(=O)(=O)N1CCOCC1	?	1%	1%	-2%	-13%	-7%
O=S(=O)(NCc1ccc(Cl)cc1)c1ccc2[nH]c3c(c2c1)CCCC3	16µM*	16µM*	.	.	?	5.8µM*
COc1cccc(C(c2c(NC(=O)c3ccco3)sc(C)c2C)N2CCOCC2)c1 (configuration not stated)	?	0%	-14%	-14%	?	?
Cn1c(=O)n(Cc2ccc(Cl)cc2)c2ccccc21	-2%	-1%	6%	-17%	-24%	-3%
CSc1ccccc1C(=O)NCCCn1ccnc1	0%	7%	9%	21%	-3%	11%
Cc1cc(C)c(C(N)=O)c(Nc2cccc3ccccc23)n1	-7%	8%	-1%	1%	-10%	-23%
